Results published in PubChem BioAssay AID1117319 (Southern Research Institute, 2015).
Values joined by “and” are separate entries in the source; they are usually repeats but may differ in a detail not shown here. Equal values may be shown once. About 1,500 (0.58%) of roughly 260,000 compounds were called active. Another 5% or so got no clear call; they are omitted.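 How the source made its calls: active means inhibition above a set limit at one or more doses, reproduced on every date tested; inconclusive means results disagree between test dates, or hit never tested in dose response; inactive means the rest.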 The list is a sample of the results. Entries with a potency or affinity are not part of this list.

Biological target: Virion infectivity factor (Human immunodeficiency virus type 1 group M subtype B (isolate BH10)) + Virion infectivity factor (Human immunodeficiency virus type 1 group M subtype B (isolate BRU/LAI)) + Virion infectivity factor (Human immunodeficiency virus type 1 group M subtype B (isolate PCV12)) + Virion infectivity factor (Human immunodeficiency virus type 1 group M subtype B (isolate HXB2)) + DNA dC->dU-editing enzyme APOBEC-3G (Homo sapiens) (UniProt P69720+P69721+P69722+P69723+Q9HC16)
Assay: HIV-1 Vif–A3G interaction blockers – biochemical, TR-FRET, GST-Vif 1-94, biotin-A3G peptide, dose response retest, primary screen (AID 1117319);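 further: Vif residues 1-94 fused to GST binding biotinylated APOBEC3G peptide 110-148; 0% = full assay without inhibitor and 100% = GST in place of GST-Vif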
Conditions: TR-FRET GST-Vif / biotin-A3G peptide binding; stronger effect = higher value

inhibition, inactive:
O=C(Nc1cccc2c1CCCC2)C1CCCN(S(=O)(=O)c2cccc3nonc23)C1 (stereo unspecified) 22.9% and -4.27%, N#CC1=C(Nc2ccccc2)SC=C(c2ccccc2)N=C1N1CCOCC1 23.5%, N#CC1=C(Nc2ccccc2)SC=C(c2ccc(F)cc2)N=C1N1CCOCC1 -6.08%, COc1ccc(CCNC(=O)CC(Cc2ccc(C)cc2)C(=O)O)cc1OC (stereo unspecified) -5.29%, CCc1ccc(C(=O)COC(=O)c2cnc(C)cn2)cc1 2.17%, CCCN1C(=O)/C(=C/c2ccc(C)o2)SC1=Nc1ccc(OC)cc1 23.9%, COc1ccc(N=C2S/C(=C\c3ccc(C)s3)C(=O)N2CC(C)C)cc1 -0.05%, Cc1cccc(Cc2ccc(Cl)nn2)c1 3.42%, COc1cc(CCCN2C(=O)C(=O)NC[C@@H]2c2ccccc2)cc(OC)c1OC -0.8%, COc1cccc(CN2CCN(Cc3cccc4nonc34)CC2CCO)c1 (stereo unspecified) -3.03%, Cc1ccccc1CN1C[C@@H]2C[C@@H](c3cn[nH]c3-c3ccc(F)cc3)N3CCC[C@@]23C1=O 6.1%, O=S(=O)(Nc1nc2ccccc2nc1N1CCN(c2ccccc2)CC1)c1ccc(F)cc1 10.6%, CN1CCN(c2nc3ccccc3nc2NS(=O)(=O)c2ccc(Br)cc2)CC1 4.67%, CC(C)CNC(=O)COCc1cc(-c2ccc3c(c2)OCO3)on1 5.26%, COc1ccc(Cl)cc1C(=O)OCC(=O)NC(=O)c1cccn1C -9.04%, COc1ccc(S(=O)(=O)N2CCCC2CNC(=O)C(=O)NCc2ccccc2)cc1 (stereo unspecified) -0.59%, CCC(=O)NCC(c1ccco1)N1CCN(c2ccc(OC)cc2)CC1 (stereo unspecified) 2.46%, CCc1ccc(C(=O)Nc2cc(C)ccc2F)s1 -4.32%, O=C1NCCc2c1[nH]c1ccccc21 18.5%, c1ccc2c3c([nH]c2c1)CCNC3 -5.47%, COc1cc2[nH]c(=O)n(CCCCCC(=O)N3CCN(c4ccccn4)CC3)c(=O)c2cc1OC -2.43% and 26.2%, CCC(=O)N1CC2(CC(c3cccc(NC(=O)CC(c4ccccc4)c4ccccc4)c3)=NO2)C[C@H]1C(N)=O (stereo partly specified) 4.04%, O=C(CSc1nc2ccccc2c(=O)n1-c1ccccc1)NCc1ccc2c(c1)OCO2 -2.26%, CC(Sc1nc2cc([N+](=O)[O-])ccc2n1-c1ccc(F)cc1)C(=O)NCc1ccc2c(c1)OCO2 (stereo unspecified) -9.4%, COc1ccccc1-n1c(SCC(=O)c2ccc(O)cc2O)nc2cc([N+](=O)[O-])ccc21 11.3%, Cc1cccc(-n2c(SCC(=O)NCc3ccc4c(c3)OCO4)nc3ccccc3c2=O)c1 19.8%
